Methyltransferases: Primary Screen for Target Class Profiling of Small Molecule Inhibitors of Methyltransferases; 25,000 tested, 3.9% active; purified enzyme, MTase-Glo SAH luminescence; active compounds read low; calls only at 40 µM; AID 1745853, 2022; call rule not given here
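Each enzyme was reacted with SAM and its substrate, with compounds tested once at 40 uM; SAH formed was read by MTase-Glo luminescence.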
Of the large screens only hits and unclear results are named; the others gave an inactive call. The full list was thinned out, with hits kept by preference.

O=C(O[C@@H]1O[C@H](CO)[C@@H](O)[C@H](O)[C@H]1O)c1c(O)cc(O)cc1/C=C/c1ccccc1	Methyltransferases active
CC1(C(=O)NC2CCCCC2)Cn2c(cc3sccc32)C(=O)N1CCCc1ccccc1 (stereo not drawn)	none
CC1CCCC2OC2C(=O)c2c(O)cc(O)cc2CC(=O)O1 (stereo not drawn)	none
C=C1C(=O)OC[C@H]2C(C(=O)O)=CC3CC(C)(C)C[C@@]132 (stereo partly drawn)	none
COc1ccc(CN2C(=O)c3ccc(-c4ccco4)n3CC2(C)C(=O)NC2CCCCC2)cc1 (stereo not drawn)	none
c1cn2cc(-c3ccc4cn[nH]c4c3)nc(Nc3ccc(N4CCOCC4)cc3)c2n1	Methyltransferases active
CNc1nc(Nc2ccc(C(=O)N3CCOCC3)cc2OC)ncc1Cl	none
CCCCCNC(=O)c1ccc2c(=O)nc3c(-c4ccccc4)n[nH]n3c2c1	none
O=C1NC2(CCN(Cc3ccccc3)C2)COc2ccccc21 (stereo not drawn)	none
COc1ccccc1CN1C(=O)c2cc3sccc3n2CC1(C)C(=O)NC1CCCCCC1 (stereo not drawn)	none
Cc1cc2[nH]c(=O)[nH]c2cc1S(=O)(=O)NCc1ccc(F)cc1	none
Cc1cc2c(cc3n2CC(C)(C(=O)NC2CCCCCCC2)N(Cc2cccnc2)C3=O)o1 (stereo not drawn)	none
CC(CCc1ccccc1)NC(=O)c1cc2n(n1)CC(C)(C(=O)NC1CCCCC1)N(C)C2=O (stereo not drawn)	none
Cc1cc2c(cc1NS(=O)(=O)c1ccc3c(c1)n(C)c(=O)n3C)n(C)c(=O)n2C	none
CCC(C)NC(=O)c1cccc(-c2ccc(OC)nn2)c1 (stereo not drawn)	none
CN1CCN(Cc2nnc(C(=O)N3CCC[C@@H]3c3ccc(Br)cc3)n2Cc2ccccc2)CC1	none
CN1c2cc(C(=O)NC3CCCCCC3)ccc2C(=O)N2CCCC21 (stereo not drawn)	none
CC(O)(CC(=O)O)CC(=O)O[C@@H]1[C@@H](O)[C@H](OCCc2ccccc2)O[C@H](CO)[C@H]1O (stereo partly drawn)	none
O=C(CCc1nnc2n(Cc3ccccc3Cl)c(=O)c3ccccc3n12)N1CCN(Cc2ccccc2)CC1	none
O=C(c1nc2c(o1)CCN(Cc1cccc(F)c1)CC2)N1CCOCC1	none
CCn1ncc(N2CCC(NC(=O)c3ccccc3)CC2)cc1=O	none
CCC(C)NC(=O)c1ccc2c(=O)n(C3CC3)c3nn(CC(=O)Nc4cccc(C)c4)c(=O)n3c2c1 (stereo not drawn)	none
COc1ccc(OC)c2c1cc1n2CC(C)(C(=O)NC2CCCC2)N(Cc2ccccc2)C1=O (stereo not drawn)	none
C=C1C(=O)OC2CC(COC(=O)C(C)C)=C(C(C)CCCOC(C)=O)[C@@H](OC(C)=O)C12 (stereo partly drawn)	none
COc1ccc2cc3n(c2c1)CC(C)(C(=O)NC1CCCCC1)N(c1ccc(OC)c(OC)c1)C3=O (stereo not drawn)	none
COc1ccccc1-c1ccc(C(=O)N2CCC(C(=O)Nc3ccccc3Cl)CC2)cc1	none
COc1cc(C(CO)C(OC2OC(CO)C(O)C(O)C2O)c2ccc(O)c(OC)c2)ccc1O (stereo not drawn)	none
COc1ccc2c(Oc3ccc(NC(=O)c4c(C)n(CC(C)(C)O)n(-c5ccccc5)c4=O)cc3F)ccnc2c1	Methyltransferases active
Cc1ccc(Cn2c(=O)c3ccccc3n3c(SCC(=O)Nc4ccccc4C)nnc23)cc1	none
COc1cc2c(cc1OC)CN(C(=O)/C=C/c1c(-c3ccccc3)n(C)c3ncccc13)CC2	Methyltransferases active
CCOc1ccccc1NS(=O)(=O)c1ccc2c(c1)NC(=O)CC(=O)N2	none
Cc1cc2c(cc3n2CC(C)(C(=O)NC2CCCCC2)N(CCc2ccccc2)C3=O)o1 (stereo not drawn)	none
COc1cc(C(O)C(CO)Oc2ccc(CCCO[C@@H]3O[C@@H](C)[C@H](O)[C@@H](O)[C@H]3O)cc2OC)ccc1O (stereo partly drawn)	Methyltransferases active
C=C(C)C1CC2(CO)C(=CC1=O)CCC(O)C2C (stereo not drawn)	none
O=C(c1ccccc1OC(F)(F)F)N1CCC2(CC1)CC(O)CCO2 (stereo not drawn)	none
O=C(CCn1ccc2cc(S(=O)(=O)N3CCCCC3)ccc21)NCc1cccc(Cl)c1	none
Cc1ccc(CNS(=O)(=O)c2cc3[nH]c(=O)[nH]c3cc2C)cc1	none
CCOc1ccccc1CN1CCC[C@H]1C(=O)N1CCCCCCNC(=O)CC1	none
CC1CC(=O)C2=C(O1)OC1(C)CCC3C(C)(C)C=CC(=O)C3(C)C1C2 (stereo not drawn)	Methyltransferases active
COc1ccc(NC(=O)Cn2nc3nc(Nc4ccc(F)cc4)ccn3c2=O)cc1Cl	none
COC(=O)C1=CO[C@@H](O[C@@H]2O[C@H](CO)[C@@H](O)[C@H](O)[C@H]2O)[C@@H]2C(CO)=CC[C@H]12	none
CC12CC(O)C(O)C=C1c1cc(O)cc(O)c1C(=O)O2 (stereo not drawn)	none
CCCSCCCN1C(=O)c2cc3sc(CC)cc3n2CC1(C)C(=O)NC1CCCCCC1 (stereo not drawn)	none
COc1cc(C(=O)NC2CCN(C)CC2)ccc1Nc1ncc2c(n1)N(C1CCCC1)CC(F)(F)C(=O)N2C	Methyltransferases active
Nc1nc(C2CC(O)C2)cc(N2CC(N3CCOCC3)C2)n1 (stereo not drawn)	none
CC(C)Cn1c(=O)c2ccccc2n2c(SCC(=O)Nc3ccc4c(c3)OCCO4)nnc12	none
C[C@@H]1O[C@@H](O[C@H]2[C@H](O[C@H]3[C@H](O[C@H]4CC[C@@]5(C)C(CC[C@]6(C)C5CC=C5[C@@H]7CC(C)(C)C[C@@H](O)[C@]7(C)CC[C@]56C)[C@@]4(C)CO)O[C@H](C(=O)O)[C@@H](O)[C@@H]3O)O[C@H](CO)[C@H](O)[C@@H]2O)[C@H](O)[C@H](O)[C@H]1O (stereo partly drawn)	none
COc1ccccc1CCNC(=O)c1ncn2c1C(=O)N(C1CC1)C(C)(C(=O)NC1CCCC1)C2 (stereo not drawn)	none
COc1ccc(CCN2C(=O)c3cc4oc(C)cc4n3CC2(C)C(=O)NC2CCCCC2)cc1OC (stereo not drawn)	Methyltransferases active
CC(CN1C(=O)c2nc3ccccc3n2CC1(C)C(=O)NC1CCCCC1C)c1ccccc1 (stereo not drawn)	none
C=C1C(=O)O[C@@H]2CC(C)=C([C@@H](C)CCCOC(C)=O)[C@@H](O)[C@H]12	Methyltransferases active
Cc1ccc(CN2C(=O)c3ccccc3CC2(C)C(=O)NCc2ccccc2)cc1 (stereo not drawn)	none
